A selection: hits, their analogues and other compounds. The true share with any hit is near 2.4%.
TDP1 inh – TDP1 (human) enzyme inhibition; Q9NUW8; recombinant TDP1, AlphaScreen DNA substrate cleavage; Potency, µM (doses to about 130 µM), hits mostly inhibitors; hit rate 0.28% among 350,000; AID 485290; active = well fitted curve in the direction sought with a large enough effect; inconclusive = small, poorly fitted or top-dose-only effect, or another doubt; inactive = no such curve, though single readings can be large; an effect the other way counts as inactive or inconclusive; note: nearly all actives have a fitted effect of over 40% in size
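Enzyme-compound mixtures sat 15 min at room temperature, followed by a 5 min reaction with 15 nM final substrate and 10 min with AlphaScreen beads. Recombinant human Tdp1 was used at 1 nM final.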
ALOX12 inh – inhibitors of human 12S-lipoxygenase ALOX12; P18054; purified 12hLO, xylenol orange hydroperoxide absorbance; Potency, µM (highest dose often 108 µM), usual class: inhibitors; hit rate 1.1% among 580,000; active = well fitted curve in the direction sought with a large enough effect; inconclusive = small, poorly fitted or top-dose-only effect, or another doubt; inactive = no such curve, though single readings can be large; an effect the other way counts as inactive or inconclusive
Target sequence (P18054 whole entry, looked up): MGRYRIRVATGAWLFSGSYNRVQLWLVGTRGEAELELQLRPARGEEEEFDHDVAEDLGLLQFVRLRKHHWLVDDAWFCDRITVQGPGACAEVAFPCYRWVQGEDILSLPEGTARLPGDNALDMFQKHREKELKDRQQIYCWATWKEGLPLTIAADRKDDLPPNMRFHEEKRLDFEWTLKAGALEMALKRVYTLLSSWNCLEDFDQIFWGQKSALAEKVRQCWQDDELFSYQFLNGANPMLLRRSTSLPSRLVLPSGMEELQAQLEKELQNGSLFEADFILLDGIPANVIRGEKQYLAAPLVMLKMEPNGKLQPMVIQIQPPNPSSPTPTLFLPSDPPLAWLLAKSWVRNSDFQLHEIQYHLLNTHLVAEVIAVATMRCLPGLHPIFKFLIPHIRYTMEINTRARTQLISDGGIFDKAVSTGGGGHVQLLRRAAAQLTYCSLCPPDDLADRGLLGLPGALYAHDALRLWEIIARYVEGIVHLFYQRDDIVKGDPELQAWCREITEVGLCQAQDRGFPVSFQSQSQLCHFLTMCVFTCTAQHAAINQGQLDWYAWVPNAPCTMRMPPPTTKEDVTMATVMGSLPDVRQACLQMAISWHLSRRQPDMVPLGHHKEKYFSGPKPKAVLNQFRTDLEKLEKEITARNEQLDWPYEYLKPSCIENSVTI
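Purified human 12hLO (150 nM final) in 25 mM Hepes, 0.01% Triton X-100, pH 7.0 was preincubated 15 min at room temperature with compound. Then 40 uM arachidonic acid was added, 30 min. Hydroperoxide was read by Fe-XO absorbance ratio 573/405 nm.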
Rango release inh – prevents RanGTP from dissociating the Rango-importin beta complex. O95149+P62826. Biochemical FRET Rango-importin beta, RanGTP-induced dissociation. Potency, µM (series often up to 46.1 µM). hit rate 0.071% among 340,000. AID 540253; note: nearly all actives have a fitted effect of over 45% in size
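Two FRET readings bracket the reaction: one 5 min after compound meets Rango–importin beta, another 45 min after RanGTP-RCC1 (0.6 uM Ran, 0.2 uM RCC1, 2 mM GTP) is added. Only the second defines inhibition.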
PTAP TSG101 blk – blocks PTAP/TSG101 interaction to inhibit HIV-1 budding | Q99816 | Fluorescence polarization, FITC-PTAP peptide / Tsg101 binding | Potency, µM (highest dose often 115 µM), hits mostly inhibitors | 340,000 tested, under 10 active | AID 493005; active = well fitted inhibition curve with a large enough effect in the main read-out, with a control signal flat, not every such curve was filed as active; inconclusive = small, poorly fitted or top-dose-only effect, or effect the other way, or a change in a side signal; inactive = no such curve, though single readings can be large or run the other way
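Steps: Tsg101 binding domain dispensed (10 uM final), compounds pinned in DMSO, FITC-labeled PTAP-motif peptide added (50 nM final); after 20 min binding at room temperature, polarization measured.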
ClpP mod – qHTS Assay for Activators of ClpP; AID 651965, 2013; ATP-dependent Clp protease proteolytic subunit (Bacillus subtilis (strain 168)), P80244; purified B. subtilis ClpP, FRET peptide cleavage, 20 min; hit rate 1.9% among 340,000; Potency, µM (doses to about 57.5 µM); active = well fitted falling curve with a large enough effect; inconclusive = small, poorly fitted or top-dose-only effect; inactive = no such curve, though single readings can be large or run the other way; note: the source files actives as falling curves though it sought activators and does not explain the sign; nearly all actives have a fitted effect of over 65% in size
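Purified B. subtilis ClpP, 10 microg/mL final in Tris/HCl pH8 with KCl, BSA, glycerol and Tween-20, cleaved an Abz/nitrotyrosine-quenched decapeptide. Fluorescence (ex 320, em 430) was read at 0 and 20 min at room temperature. Delta was normalized to 5.8 microM ADEP and DMSO/no-enzyme controls.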
Rango-impB inh – Rango-importin beta binding inhibition; Q14974; Potency, µM (doses to about 92.2 µM); hit rate 0.031% among 340,000; Rango CFP/YFP FRET sensor + importin beta, 45 min; note: nearly all actives have a fitted effect of over 15% in size
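FRET biosensor (snurportin 1 IBB flanked by EYFP and cerulean), 50 nM, with compound 5 min, then 0.125 microM importin beta in PBS, 1 mM DTT, 0.02% Tween-20, 0.1% BSA. CFP/YFP ratio read after 45 min at room temperature; pre-read flags interference.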
Numbers stand for hits; i = inactive; ? = inconclusive; nt = no result given; ! = not active in a repeat. Unless noted, calls come from the whole dose curve.

SMILES	TDP1 inh	ALOX12 inh	Rango release inh	PTAP TSG101 blk	ClpP mod	Rango-impB inh
O=C(NC(=S)Nc1ccccc1N1CCCCC1)c1cccs1	i	50µM	i	i	i	?
COc1ccc(CN2CC3(CCN(C(=O)Nc4cccc(Cl)c4)CC3)C2=O)cc1	nt	i	nt	nt	nt	nt
O=C(COC(=O)c1cnccn1)Nc1ncc(C(F)(F)F)cc1Cl	i	5µM	i	i	i	?
O=C(O)CCNC(=O)c1ccc(N=Nc2ccc(O)c(C(=O)O)c2)cc1	?	34.3µM	nt	nt	nt	nt
CCN1C=C(Cc2ccc(OC)cc2)C2=C(C1)C(c1ccc(OC)cc1)C(C#N)=C(N)O2 (stereo not drawn)	i	18µM	?	i	i	?
Cc1ccc(C(=O)Nc2ccc(Br)cc2)cc1S(=O)(=O)Nc1ccccn1	i	i	i	i	28.2µM	i
O=C(NCc1ccc2c(c1)OCO2)c1nn(-c2ccc(Cl)cc2)nc1CO	nt	i	nt	nt	nt	nt
Oc1c(Br)cc(Br)cc1C=Nc1ccc(F)c(Cl)c1	nt	4.47µM	nt	nt	nt	nt
CCc1nnc(NS(=O)(=O)c2ccc(NC(=S)NC(=O)c3ccncc3)cc2)s1	i	?	i	i	i	i
Cc1ccc(C)c(NC(=O)C(c2ccccc2)N2CCN(C(=O)C3CC3)CC2)c1 (stereo not drawn)	nt	i	nt	nt	nt	nt
CCc1ccc(C(=O)NCc2cccc(C)c2)cc1	nt	i	nt	nt	nt	nt
O=C(COc1ccc(-c2nnc(Nc3ccc(F)cc3)c3ccccc23)cc1)N1CCCCC1	nt	i	nt	nt	nt	nt
Cc1ncccc1OC1(C(=O)O)CCN(C(=O)c2cccc(F)c2)CC1	nt	i	nt	nt	nt	nt
COc1cc(C2CC(=O)N3CN(c4cccc(C)c4)CSC3=C2C#N)ccc1O (stereo not drawn)	nt	2µM	nt	nt	nt	nt
CSc1nc(-c2ccco2)cc(C(F)(F)F)c1C#N	i	?	i	i	i	i
CCN(c1ccccc1)S(=O)(=O)c1ccc2[nH]cc(C(=O)N3CCOCC3)c(=O)c2c1	50µM	i	i	i	32µM	i
O=C(OCC(=O)N1CCCC1)c1ccc(Cl)c([N+](=O)[O-])c1	nt	i	i	i	nt	i
COc1ccc(C(=O)CC(=O)c2ccc(C(C)(C)C)cc2)cc1	20µM	i	i	i	i	i
CCCn1c(C)cc(C(=O)Cn2nc(C)c(C)c(C#N)c2=O)c1C	nt	i	nt	nt	nt	nt
Cc1cccc(CC(=O)N2[C@@H]3CC[C@H]2CC(NC(=O)c2ccc(F)cc2)C3)c1 (stereo partly drawn)	nt	i	nt	nt	nt	nt
O=C(Nc1cccc(C(F)(F)F)c1)c1cccnc1NCCc1ccccc1	i	?	i	i	28µM	?
CC(C)c1nnc2ccc(N3CCCC(C(=O)NCCc4ccc(F)cc4)C3)nn12 (stereo not drawn)	nt	i	nt	nt	nt	nt
COc1ccc(OCc2cc(C(=O)NCCN3CCCc4ccccc43)no2)c(Cl)c1	i	15.8µM	i	i	i	?
COc1ccc(-c2cc(C(F)(F)F)nc(-n3cncn3)n2)cc1	i	i	i	i	20µM	i
CC(C)(O)CCc1cccc(C(=O)N2CCC(N3CCOC3=O)CC2)c1	nt	i	nt	nt	nt	nt
SMILES	TDP1 inh	ALOX12 inh	Rango release inh	PTAP TSG101 blk	ClpP mod	Rango-impB inh
NC(=O)[C@@H](Cc1ccccc1)NC(=O)C1=C[C@@H](NC(=O)c2cccnc2)[C@@H](O)[C@H](O)C1	nt	i	nt	nt	nt	nt
COc1ccc2[nH]c(C(=O)O)c(CCN3C(=O)c4cccc([N+](=O)[O-])c4C3=O)c2c1	44.7µM	i	i	i	i	i
COCCNc1cc(C)nc2cc(-c3ccc(C)cc3)nn12	i	i	?	i	nt	?
COc1cc(OC)cc(C(=O)NC(=S)Nc2ccc(N3CCCC3)cc2)c1	i	45µM	i	i	i	i
COc1cc(OC)cc(-c2cc3nc4c(c(N5CCN(c6ncccn6)CC5)n3n2)CCCC4)c1	i	i	i	i	35.5µM	i
O=C(O)c1c(Cl)c(Cl)c(Cl)c(Cl)c1C(=O)N1CCOCC1	i	11µM	i	i	i	i
CCc1ccccc1NC(=O)c1cccc(NC(=O)/C=C/c2ccco2)c1	i	i	i	i	i	i
Cc1ccccc1CN1C(=O)C(C)S/C1=N/N=C/c1ccco1 (stereo not drawn)	nt	?	i	i	i	i
O=C(NC(=S)Nc1ccccc1N1CCOCC1)c1ccccc1F	i	?	i	i	i	i
Cc1ccc(Oc2nc3ccccn3c(=O)c2/C=C(\C#N)c2nc3ccccc3s2)c(C)c1	i	3.98µM	nt	nt	i	nt
Cc1ccccc1NC(=S)NC1CCCC1	nt	?	i	i	i	i
CC(C)(C)OC(=O)N1Cc2ccccc2C[C@H]1C(=O)NCC1CCCO1 (stereo partly drawn)	nt	i	nt	nt	nt	nt
C=CCOC(=O)COc1ccc2c(=O)c(Oc3ccccc3Br)coc2c1	nt	i	nt	nt	nt	nt
COc1ccc2oc(C(=O)OCC(=O)N3CCN(C(C)=O)CC3)c(C)c2c1	i	i	i	i	25µM	?
C=CCNC(=O)CSc1ncc2c(n1)-c1c(csc1SC)CC2	i	?	i	i	32µM	?
O=C(NC(=S)NCc1ccccc1)C1CCCCC1	i	?	i	i	13µM	i
COc1cc(C(=O)NC2CC2)ccc1C	nt	i	nt	nt	nt	nt
CCc1nnc(NS(=O)(=O)c2ccc(NC(=S)NC(=O)c3ccc(OC)cc3)cc2)s1	i	8.9µM	i	i	i	i
NC(=O)CCC[C@H]1NC[C@@H]2C[C@H]1CN(Cc1ccccc1)C2	nt	i	nt	nt	nt	nt
Cc1ccc(C)n1-c1ccc(C(=O)O)cc1	7.9µM	nt	nt	nt	nt	nt
COc1ccc2c(c1)CCC1C2=NN(/C(C)=C\C(C)=O)C1c1ccc(F)cc1 (stereo not drawn)	i	?	?	i	i	?
Cc1cc(C(=O)N2CCC(Cc3ccc(C(N)=O)cc3)CC2)nn1C	nt	i	nt	nt	nt	nt
CN(c1ccc(F)cc1)S(=O)(=O)c1ccc(Cl)c(C(=O)NCC(c2ccco2)N2CCCCC2)c1 (stereo not drawn)	i	0.79µM	i	i	i	i
CNC(=O)CCn1ncc2cc(OCc3ccccc3-c3ccsc3)ccc21	nt	i	nt	nt	nt	nt
CCN(CC)C(=S)SSC(=S)N(CC)CC	i	1.1µM!	i	i	i	i
Fc1cccc(-c2cc3nc4c(c(N5CCC6(CC5)OCCO6)n3n2)CCCC4)c1	i	i	i	i	28.2µM	i
O=C(C[n+]1cc2ccccc2c2ccccc21)c1ccccc1	i	i	i	i	25µM	?

Compound activity (PubChem)
